In ChEMBL document CHEMBL3988442, “University of Dundee, Small-Polar-MMV Screening Library” (2021):
Screen size: about 48,000 compounds; about 13,000 (27%) showed an effect of 50% or more. Some of the results follow.

What follows are compounds tested on Wolbachia pipientis (assay: Anti-Wolbachia Cell-Based Screen). Conditions: 5 µM.
Type: functional
Set-up: scale not given: in the data most compounds retested in dose-response had high values

| Structure (SMILES) | Percent Effect [%] |
| --- | --- |
| CCc1noc(CN(C)C(=O)C(C)(C)Oc2cccc(Cl)c2)n1 | 11.07 |
| c1csc(CN2CCC3(CC2)COCCN3CC2CC2)n1 | -11.56 |
| O=C(Cc1csc(-c2ccc(Cl)cc2)n1)NC(C(=O)O)c1ccccc1 (configuration not stated) | 14.14 |
| CCn1c(Cn2cncn2)nnc1C1CCN(Cc2ccncc2)CC1 | -0.7206 |
| Cc1occc1C(=O)N1CCCN(Cc2cnn(C(C)C)c2)CC1 | -5.086 |
| COc1cccc2c1N(C(=O)c1ccc(C)nc1)CCC2 | 2.178 |
| Cc1cc(C(=O)N2CCNC(c3ccccc3)C2)c2ccc(F)cc2n1 (configuration not stated) | 81.03 |
| CC(=O)N(Cc1noc(C)n1)C1CCN(Cc2cccc(C#N)c2)C1 (configuration not stated) | 124.3 |
| Cl.Cl.O=C(NCc1cncc2c1CCN(Cc1ccc(F)cc1)C2)C1CC1 | -3.295 |
| O=C(C1CCSCC1)N1CCC2(CC1)COC(COCC1CC1)C2 (configuration not stated) | 0.4038 |
| CC(=O)N1CCCC1c1nc(CN(C)C(=O)C(C)C)cc(N(C)C)n1 (configuration not stated) | 95.56 |
| CCc1ccc(CN(C)Cc2nc(COc3ccccc3)no2)nc1 | 78.29 |
| CCN1CCOC(CNCc2ccc(C)s2)C1 (configuration not stated) | 96.42 |
| CC(C)n1cc(CN2CCCN(C(=O)c3cccnc3O)CC2)cn1 | -1.686 |
| COc1cccc([S+]([O-])CC(=O)NCc2cc(F)cc(F)c2)c1 (configuration not stated) | -14.98 |
| CC(C)c1n[nH]c(C2CN(C(=O)C3=COCC3)CCO2)n1 (configuration not stated) | -4.984 |
| CC(OCC1CC1)C(=O)N1CCCN(c2nc3ccccc3[nH]2)CC1 (configuration not stated) | 2.156 |
| CCN(CC)CCNC(=O)C(C)OCC(F)(F)F (configuration not stated) | -16.45 |
| CCN(CC)C(CNCc1cc(F)cc(F)c1)c1ccco1 (configuration not stated) | 4.253 |
| CCN1CCC(Cn2ccc3ccc(C(=O)OC)cc3c2=O)C1 (configuration not stated) | -7.454 |
| CN(C)C(=O)CCN1CC(c2ccccc2)(c2ccccc2)CCC1=O | -7.363 |
| CCn1ccnc1CN1CCCC(CO)(Cc2cccc(OC)c2)C1 (configuration not stated) | 5.509 |
| C1CN(CC2CCOCC2)Cc2c(COCC3CC3)nnn2C1.O=C(O)C(F)(F)F | 2.92 |
| CN(Cc1ccc(C2CC(=O)Nc3cc4[nH]ncc4cc32)o1)S(C)(=O)=O (configuration not stated) | 6.583 |

| Structure (SMILES) | Percent Effect [%] |
| --- | --- |
| COc1cc(C2CC(=O)NCc3nc4sccn4c32)cc(OC)c1O (configuration not stated) | -15.83 |
| CCC(C)NC(=O)CS(=O)(=O)Cc1nc(-c2cccs2)no1 (configuration not stated) | 8.727 |
| O=C(O)c1ccc(S(=O)(=O)Nc2ccccc2CC(F)(F)F)c(F)c1 | -4.395 |
| CCC(NCc1ccccc1Cl)c1ccccc1OCC(=O)NC (configuration not stated) | -10.16 |
| COc1ccc(C(=O)N2C[C@H]3CC[C@@H]2CN(C)C3)cc1Cl | -11.94 |
| O=C(c1ccc(C2CCCN2)s1)N1CCN(C(=O)N2CCOCC2)CC1 (configuration not stated) | 14.1 |
| CCc1csc(C2CCCN(C(=O)c3ccncc3)C2)n1 (configuration not stated) | 12.22 |
| COc1cccc(C(=O)Nc2ccc(OCCC(N)=O)cc2)c1OC | 3.494 |
| N#Cc1cccc(SCCS(N)(=O)=O)c1 | 2.301 |
| CC(C)(CN)NS(=O)(=O)c1cccc(F)c1F.Cl | -6.445 |
| Cc1noc(C)c1CCC(=O)N[C@@H]1CC[C@@H](Oc2cccnc2)[C@@H]1O | 106.7 |
| CCc1c(C)nc2n(c1=O)CC(C(=O)Nc1ccccc1F)CS2 (configuration not stated) | -0.8379 |
| COc1ccnc(N2CCN(C(=O)c3ccn(C)c(=O)c3)CC2)n1 | 101.7 |
| Cn1cc(-c2ncnc3c2CCN(CC2CCOC2)CC3)cn1.O=C(O)C(F)(F)F (configuration not stated) | 97.72 |
| C=Cn1ncc(CN2CCc3nc(-c4ccncc4)nc(O)c3C2)c1C | 95.82 |
| O=C(CC1CCCO1)Nc1ccn(Cc2cccc3cccnc23)n1 (configuration not stated) | -4.253 |
| Cc1cncc(C(=O)N2CCOc3nc(C)ccc32)c1 | 1.683 |
| COc1cc(C)nc(N2CCN(C(=O)c3ccc(Cl)o3)CC2)n1 | 4.762 |
| Nc1cc(-c2c[nH]nc2C2CCCN2S(=O)(=O)c2ccccc2)ccn1 (configuration not stated) | 96.1 |
| Cn1ccnc1C(O)(CCNCc1ccco1)C(F)(F)F (configuration not stated) | -13.62 |
| CC(NC1(CNC(=O)CC(C)(C)C)CCOCC1)c1ccccc1 (configuration not stated) | 7.994 |
| CC(c1ccon1)N(C)C(=O)C1CCN(C(=O)C2CCC2)CC1 (configuration not stated) | -1.254 |
| CC(C)(CNC(=O)CCOc1cccc(F)c1)C(N)=O | -11.69 |
| CCN1Cc2ccccc2CC2(CCN(C)CC2)C1=O | 106.4 |

| Structure (SMILES) | Percent Effect [%] |
| --- | --- |
| CCOc1ccccc1OC1CCN(C(=O)c2cc[nH]n2)CC1 | -11.18 |
| CC(C)C(C)NC(=O)Nc1ccccc1CN1CCOCC1 (configuration not stated) | -2.62 |
| CCc1nc(Cn2c(=O)n(C)c3ccccc32)no1 | -3.957 |
| O=C(Nc1cccc(C(F)F)c1)N[C@@H]1C=C[C@H](CO)C1 | -9.569 |
| CN(C)C(C(=O)N1CCCN(C(=O)C2CCC2)CC1)c1ccccc1F (configuration not stated) | -11.1 |
| COc1ccccc1CC(=O)NCCCN1CCCC1C(=O)N(C)C (configuration not stated) | -7.215 |
| O=C(NCc1ccccc1OCC1CC1)C1CCOC1 (configuration not stated) | -26.71 |
| CC(C)(CO)CCCNC(=O)NC1(c2cccc(F)c2)CC1 | 104.1 |
| CCN1CCOCC12CCN(c1ccc(C#N)cc1)CC2.O=C(O)C(F)(F)F | -6.455 |
| COCC(=O)N1CCCC1c1nccnc1Nc1nc(C)cs1 (configuration not stated) | 111.3 |
| CC1CCCN(C(=O)c2csc(S(N)(=O)=O)c2)CC1 (configuration not stated) | -10.27 |
| CNC(=O)C1CCC2(CCN(c3nncs3)CC2)CO1.O=C(O)C(F)(F)F (configuration not stated) | 1.191 |
| CN(C)c1cnn(CC(=O)N2CCN(c3ccccc3)CC2)c(=O)c1 | 3.087 |
| CCCN(CC(=O)N(C)C)C(=O)c1ccc(-c2nc(C)cs2)cc1 | 106.6 |
| CN(C(=O)Cc1ccc2c(c1)OCCO2)C1CCCCC1 | -4.303 |
| O=C(COc1coc(CN2CCCCC2)cc1=O)Nc1ccccc1Cl | 12.81 |
| CC(C)NCc1cccnc1N1CCN(c2ccccn2)CC1 | -3.713 |
| COCCCSc1ccc(NCc2scnc2C)cc1 | -22.23 |
| Cn1ccc(N2CCCC(NC(=O)c3ccsc3)C2=O)n1 (configuration not stated) | -23.95 |
| Cc1nc(C2CCCN(C(=O)c3ccc(Cn4cccn4)o3)C2)no1 (configuration not stated) | -2.072 |
| CN(CC1CCCN1C)c1nccc(C2CCCC2)n1 (configuration not stated) | 25.37 |
| O=C(CS(=O)(=O)Cc1cc(Cl)c2c(c1)OCO2)N1CCCCCC1 | 135.5 |
| Cc1cc(C)n2ncc(CN3CCC(Cn4cc(CO)nn4)CC3)c2n1 | 8.529 |
| Cc1ccc(CN2CCc3[nH]nc(C(=O)N(C)C)c3C2)s1.O=C(O)C(F)(F)F.O=C(O)C(F)(F)F | -17.1 |

| Structure (SMILES) | Percent Effect [%] |
| --- | --- |
| CNS(=O)(=O)CC(=O)N(Cc1c(F)cccc1Cl)C1CC1 | -9.118 |
| COc1cccc(CNC(=O)CC2CSc3nc(C)c(C)c(=O)n32)c1 (configuration not stated) | 131.7 |
| COc1cccc(C2CCCN2C(=O)c2cc3c([nH]c2=O)CCC3)c1 (configuration not stated) | 13.18 |
| COc1cccc(-c2ccc(CNC(=O)c3ccc(=O)n(C)c3)cc2)c1 | 0.1145 |
| Cc1cc(S(=O)(=O)N2CCc3ccc(F)cc32)cc(C(=O)O)c1C | -1.898 |
| CCN(C1CCS(=O)(=O)C1)S(=O)(=O)c1cccc2cc(C)cnc12 (configuration not stated) | 2.36 |
| CC(C)(O)CN1CCC(=O)N(Cc2ccco2)Cc2cc(F)ccc21 | 108.3 |
| Cc1nn(C)c(C)c1C1CCCN1CC(=O)NCc1ccccn1 (configuration not stated) | 103.7 |
| CCc1nnc2n1CCN(C(=O)c1ccccc1OCC1CC1)C2 | -2.361 |
| CCNC(=O)NC(=O)CSC(C)c1c(F)cccc1F (configuration not stated) | 4.576 |
| COC(=O)NCC(=O)NCC(C)(C)c1cccc(C(F)(F)F)c1 | -0.4386 |
| CCc1cc(C(=O)N[C@H]2CN(CCS(C)(=O)=O)C[C@@H]2C2CC2)[nH]n1 | -10.24 |
| CS(=O)(=O)N1CC[C@H]2OCC[C@@]2(C(=O)NCc2ccccn2)C1.O=C(O)C(F)(F)F | 125.2 |
| CO[C@@H]1CCN(Cc2ccoc2)C[C@@H]1Cc1ccccc1.O=C(O)C(F)(F)F | 89.22 |
| CN(Cc1csc(-c2cccs2)n1)Cc1ncccc1C(=O)O | 6.204 |
| O=C(Cn1cnc(NC(=O)CC2CCCC2)n1)NCc1ccccc1 | -4.841 |
| CC(C(=O)NCc1ccc(N2CCNC(=O)C2)cc1)c1cccs1 (configuration not stated) | 88.68 |
| CCN(CC)CC1CCN(Cc2ccn(C)c(=O)c2)CC1 | 118.1 |
| O=C(NCCCn1cnnc1)C1CCCN(C2CCCC2)C1 (configuration not stated) | 8.155 |
| CC(CCN(C)C)NC(=O)N1CCSC(C)(C)C1 (configuration not stated) | -16.4 |
| CN1CCC/C1=N\S(=O)(=O)c1ccc(NC(=O)c2ccc(Cl)s2)cc1 | 40.68 |
| Cc1nn(C)c(N(C)C)c1CNCC(O)COc1ccc(F)cc1 (configuration not stated) | -24.06 |
| CCn1ccnc1CNCC1CCN(CC(O)c2ccccc2)CC1 (configuration not stated) | -5.873 |
| Cc1cccc(Oc2ccccc2CNC(=O)C2CCNC(=O)C2)c1 (configuration not stated) | 104.5 |

| Structure (SMILES) | Percent Effect [%] |
| --- | --- |
| CS(=O)(=O)N[C@@H]1CN(C(=O)c2cc3ccccc3s2)C[C@H]1O | 153.3 |
| Fc1ccc(Cn2ncc3c2CN(c2ncccn2)C3)cc1 | -12.4 |
| O=C(CN1C(=O)CCC1=O)N1Cc2cncnc2C1 | 12.03 |
| Cc1ccccc1CSc1ncc(Br)c(C(=O)O)n1 | 130.2 |
| Cc1cc(F)ccc1NS(=O)(=O)c1cc2c(c(C(=O)O)c1)OCCO2 | 118 |
| N#Cc1ccccc1OCCN1CCN(C(=O)C2CCCC2)CC1 | -2.024 |
| COc1ccc(-c2nc(CN3CCCC(OC)C3)c(C)o2)c(F)c1 (configuration not stated) | 6.893 |
| Cc1ccc(N2CCN(C(=O)CN3C[C@@H]4CC[C@H]3C4)CC2=O)cc1 | 111.2 |
| O=C(O)COc1ccc(CN2CCCC(Cc3cccnc3)C2)cc1 (configuration not stated) | 125.7 |
| CN(Cc1nc2ccccc2o1)CC1CCCN1c1cccnn1 (configuration not stated) | 4.649 |
| COC(=O)N1CCCCC1C(=O)N(C)Cc1cc(-c2cccnc2)no1 (configuration not stated) | -13.17 |
| Cn1cc(C(=O)N[C@H]2CN(S(C)(=O)=O)[C@@H]3CCCO[C@H]23)cn1 | 0.3212 |
| CC(=O)NCC1CCN(C(=O)NCCc2ccc3c(c2)OCO3)CC1 | -2.588 |
| O=C(CC1CCCC1)N1CCN2C[C@@H](CO)[C@H](c3ccccc3)[C@H]2C1 | 76.76 |
| Cc1cccc(CCC(=O)N2CCCC(c3cc(C(N)=O)[nH]n3)C2)c1 (configuration not stated) | 2.373 |
| CCc1cnc(NCCSc2cnn[nH]2)nc1 | 4.76 |
| Cn1cc(-c2ncnc3c2CCN(C(=O)c2cscn2)CC3)cn1 | 121.2 |
| O=C(NCC1(O)CCC1)c1cccc(-n2cccn2)c1 | 119.5 |
| CCc1nn(C)c(Cl)c1CN1CCC2(C1)CN(C)C(=O)O2 (configuration not stated) | 121.6 |
| COc1ccnc(NCC2CN(C3CC3)CCO2)n1 (configuration not stated) | 0.4171 |
| O=S(=O)(NCCn1ccc(-c2ccncc2)n1)C1CC1 | -3.151 |
